“And” between values parts separate entries of the source, which are not always exact repeats. Equal entries are not always repeated. Results filed as inconclusive are left out. The source made the active and inactive calls. The call rests on the fitted dose curve; in most records, active means well fitted curve in the direction sought with a large enough effect; inconclusive means small, poorly fitted or top-dose-only effect, or another doubt; inactive means no such curve, though single readings can be large or run the other way.
test: qHTS Assay for Identifying Gametocytocidal Compounds (AID 743244);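 further: actives lower the fluorescent signal which means gametocytes are killed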; conditions: P. falciparum 3D7 stage III-V gametocytes, alamarBlue, 72 h; max response: hits give low values
How it was run: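 P. falciparum 3D7 stage III–V gametocytes (20,000 cells/well) were exposed to compounds for 72 h at 37 °C, 5% CO2. AlamarBlue was then added for 24 h; decreased resorufin fluorescence (Ex 525/Em 598 nm) indicated loss of viability.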
On the % scale 0 is the no-effect control and ±100 the full control effect.

SMILES	max response
Cc1ncc(COP(=O)(O)O)c(C=O)c1O	5.05% (inactive)
CCN(CC)CCSC(=O)C(c1ccccc1)c1ccccc1	-11.9% (inactive)
CCC(=O)c1ccc(O)cc1	-0.113% (inactive)
C[C@H]1O[C@H](O[C@H]2[C@H](O)[C@@H](O)[C@@H](O[C@H]3[C@H](O)[C@@H](O)[C@H](O)O[C@@H]3CO)O[C@@H]2CO)[C@H](O)[C@@H](O)[C@@H]1N[C@H]1C=C(CO)[C@@H](O)[C@H](O)[C@H]1O	2.05% (inactive)
N[C@H]1C(O)O[C@H](CO)[C@@H](O)[C@@H]1O (stereo partly specified)	-9.09% (inactive)
CCCCOc1cc(C(=O)OCCN(CC)CC)ccc1N	9.75% (inactive)
NC(CSCC(=O)O)C(=O)O (stereo unspecified)	-8.42% (inactive)
O=Cc1ccccc1C=O	-3.58% (inactive)
CCC(=O)Nc1ccc(O)cc1	7.2% (inactive)
C[C@@H]1C[C@H]2[C@@H]3C[C@H](F)C4=CC(=O)C=C[C@]4(C)[C@@]3(F)[C@@H](O)C[C@]2(C)[C@@]1(O)C(=O)CO	2.1% (inactive)
O=C(O)Cc1sc(-c2ccccc2)nc1-c1ccc(Cl)cc1	-5.46% (inactive) and 46.6% (inactive) and 14.6% (inactive)
CCn1cc(C(=O)O)c(=O)c2cnc(N3CCNCC3)nc21	12.2% (inactive)
Cc1ccc(C(C)C)cc2c(C)ccc1-2	3.45% (inactive)
O=S(=O)(O)c1cc(I)c(O)c2ncccc12	5.64% (inactive)
N[C@@H](CSCCCO)C(=O)O	-2.32% (inactive)
CCOC(CN1CCN(CC(C)C(=O)c2ccccc2)CC1)c1ccccc1 (stereo unspecified)	18.2% (inactive)

From PubChem BioAssay (NCATS)
